The list is not random: actives were taken first. Their share in the collection is about 6.4%.
RORgamma inh: ROR gamma (mouse) transcription inhibition. P51450. Drosophila S2 Gal4-RORgamma UAS-luciferase reporter, 20 h. Potency, µM (series often up to 53.6 µM), usual class: inhibitors. actives 5.4% (n = 310,000). AID 2551; further: nearly all actives have a fitted effect of over 60% in size
Target sequence (P51450 whole entry, looked up, the tested form may be a part): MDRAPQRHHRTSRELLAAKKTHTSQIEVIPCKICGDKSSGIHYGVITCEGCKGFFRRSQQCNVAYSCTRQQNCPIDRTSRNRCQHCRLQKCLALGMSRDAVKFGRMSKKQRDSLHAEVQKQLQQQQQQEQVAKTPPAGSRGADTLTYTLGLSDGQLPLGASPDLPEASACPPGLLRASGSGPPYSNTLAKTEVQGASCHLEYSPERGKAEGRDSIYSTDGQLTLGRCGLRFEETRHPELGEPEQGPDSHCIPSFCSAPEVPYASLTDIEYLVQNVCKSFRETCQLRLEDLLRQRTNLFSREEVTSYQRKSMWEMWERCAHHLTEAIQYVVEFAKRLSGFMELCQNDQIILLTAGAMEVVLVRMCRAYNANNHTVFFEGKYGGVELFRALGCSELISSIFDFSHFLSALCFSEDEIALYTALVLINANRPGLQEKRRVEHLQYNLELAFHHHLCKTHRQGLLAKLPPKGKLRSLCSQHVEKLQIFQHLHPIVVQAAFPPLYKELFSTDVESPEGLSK
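Read-out: Photinus luciferase luminescence; inhibitors lower reporter signal. Insect Schneider cells with Gal4-ROR gamma fusion under metallothionein promoter, UAS reporter; 700 uM final copper sulfate induction, 20 hr, ambient temperature.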
Luc counter: blocks Kinase-Glo luciferase, a counter-screen artifact; Q27757; Kinase-Glo luciferase, ATP luminescence, 8 min; Potency, µM (titrated, usually from 38.3 µM), hits mostly inhibitors; actives 0.28% (n = 200,000); AID 1379; further: nearly all actives have a fitted effect of over 60% in size
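Light output from Kinase-Glo luciferase with luciferin and 10 uM ATP in 50 mM imidazole pH 7.2, KCl, MgCl2, Tween 20, BSA; compound pin-delivered, 8-min ambient incubation, then luminescence read.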
Gal4-VP16 FLuc: inhibits Gal4-VP16 luciferase reporter, ROR gamma counter-screen. Drosophila S2 Gal4-VP16 UAS-luciferase, luminescence, 20 h. Potency, µM (top dose mostly 53.6 µM), hits mostly inhibitors. actives 3.5% (n = 310,000). AID 2546;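 further: Gal4-VP16 expression switched on by copper sulfate through the metallothionein promoter; nearly all actives have a fitted effect of over 50% in size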
Each line names hits and unclear results; the compound was inactive in the other large screens. The call rests on the fitted dose curve; in most records, active means well fitted curve in the direction sought with a large enough effect; inconclusive means small, poorly fitted or top-dose-only effect, or another doubt; inactive means no such curve, though single readings can be large; an effect the other way counts as inactive or inconclusive.

COc1cccc(-c2nnc(NC(=O)c3ccccc3Br)o2)c1	RORgamma inh 5µM, Gal4-VP16 FLuc 3.2µM (no result: Luc counter)
O=C(Cc1ccccc1)NCc1ccc2c(c1)OCO2	none
Cc1ccc(NC(=O)CN2C(=O)c3ccccc3C2=O)c(C)c1	none (no result: Luc counter)
c1ccc(-c2nnc3sc(-c4ccncc4)nn23)cc1	none
CC(C)C(NC(=O)c1ccccc1F)C(=O)NCc1ccc(F)cc1 (configuration not stated)	none (no result: Luc counter)
Cc1ccc(NC(=O)CS(=O)CC(=O)Nc2cnc3ccccc3c2)cc1Cl (configuration not stated)	none (no result: Luc counter)
CCOc1ccc(C(=O)Nc2cccc(C(=O)O)c2C)cc1Cl	Gal4-VP16 FLuc 1.6µM
CCOc1ccc(NC(=O)/C=C/c2ccccc2)c([N+](=O)[O-])c1	none
COc1ccc(OCCCC(=O)Nc2ncn[nH]2)cc1	none
COc1ccc(NS(=O)(=O)c2cccc(-c3n[nH]c(=S)n3Cc3ccccc3)c2)cc1	none
O=C(Nn1cnnc1)c1cc(-c2ccccn2)nc2ccccc12	none
O=c1[nH]c(S)nc2sc3c(c12)CCCC3	RORgamma inh 12.6µM
COc1ccc(C/C(C)=N/NC(=O)c2ccc(C)cc2C)cc1	none
Cc1cccc(OCC(=O)Nc2ccncc2)c1C	RORgamma inh inconclusive, Gal4-VP16 FLuc 3.16µM (no result: Luc counter)
C/C(Cn1cnc([N+](=O)[O-])n1)=N\NC(=O)c1ccccc1O	RORgamma inh 13µM, Gal4-VP16 FLuc inconclusive
CS(=O)(=O)NNC(=O)c1cc2cc3ccccc3nc2s1	none
COc1cccc(C(=O)NC(=S)Nc2ccc(Cl)c(C(=O)O)c2)c1	none
C/C(=N\NC(=S)Nc1ccccc1C)C1Cc2ccccc2C(=O)O1 (configuration not stated)	RORgamma inh 2.82µM, Gal4-VP16 FLuc inconclusive (no result: Luc counter)
C=CCn1c(SCC)nc2sc3c(c2c1=O)CCc1ccccc1-3	none
CCOC(=O)c1cccc(NC(=O)CCc2nc(-c3ccccc3F)no2)c1	none
C[C@H](O)CON1C(=O)c2ccccc2C1=O	none
O/N=C(/CCc1ccccc1)c1ccc2c(c1)OCCO2	none
COC(=O)c1ccc(C2NC(=S)N(c3ccccc3)C(C)=C2C(=O)Nc2ccccc2OC)cc1 (configuration not stated)	RORgamma inh 10µM, Gal4-VP16 FLuc inconclusive
O=C(NC(=S)Nc1ccc2c(c1)OCCO2)c1ccccc1	RORgamma inh 4µM, Gal4-VP16 FLuc inconclusive
COC(=O)Cn1cc(/C=N/NC(=O)c2ccc(C#N)cc2F)c2ccccc21	RORgamma inh 10µM
COc1ccc(S(=O)(=O)NNC(=O)c2cc3cc4ccccc4nc3s2)cc1	RORgamma inh inconclusive, Gal4-VP16 FLuc 22µM
CC[C@@]12C(=O)N(c3ccc(OC)cc3)C(=O)N1[C@H](c1ccc(Cl)cc1)[C@@H]1C(=O)N(C3CCCCC3)C(=O)[C@@H]12	Gal4-VP16 FLuc inconclusive (no result: Luc counter)
COc1ccc2c(c1)C(=O)[C@@H](OC(=O)NS(=O)(=O)c1ccc(C)cc1)[C@H](c1ccc(OC)c(Br)c1)O2	none
COc1cc2c(cc1OC)C(c1ccc(Cl)cc1)=NCC2	none (no result: Luc counter)
Cc1onc(-c2ccccc2Cl)c1C(=O)NC(C)c1ccccc1 (configuration not stated)	none (no result: Luc counter)
COc1ccc(OC)c(Nc2nc(-c3sc(NC(=O)C(C)(C)C)nc3C)cs2)c1	RORgamma inh inconclusive, Gal4-VP16 FLuc 11µM
S=C(NCCSCc1ccccc1Cl)Nc1ccccc1	RORgamma inh 2.8µM, Gal4-VP16 FLuc 4µM
CCOc1ccc(NC(=S)N/N=C(\C)Cc2ccc(OC)cc2)cc1	Gal4-VP16 FLuc inconclusive
O=C(CSc1cccc[n+]1[O-])N1CCCCCC1	none
O=[N+]([O-])c1cc(S(=O)(=O)N2CCCC2)ccc1N/N=C1/CCCc2ccccc21	none
CC(C)(C)OC(=O)CN1C(=O)C(Sc2n[nH]c(-c3ccccc3)n2)CCc2ccccc21 (configuration not stated)	RORgamma inh inconclusive, Gal4-VP16 FLuc inconclusive
CC(=O)N1CCOc2ccc(S(=O)(=O)N3CCC(C(=O)Nc4ccc(F)cc4)CC3)cc21	none (no result: Luc counter)
CCOc1ccccc1NC(=S)N1CCC(c2nc3ccccc3o2)CC1	RORgamma inh 11.2µM, Gal4-VP16 FLuc inconclusive
Cc1ccnc(SC2CC(=O)N(c3ccc(Br)cc3)C2=O)n1 (configuration not stated)	Gal4-VP16 FLuc inconclusive (no result: Luc counter)
COc1ccccc1N1CCN(C(c2ccc(Cl)cc2)c2nnnn2C(C)(C)C)CC1 (configuration not stated)	Gal4-VP16 FLuc 22µM
O=[N+]([O-])c1ccc2nc(N3CCCC3)sc2c1	none (no result: Luc counter)
O=C(CCN1C(=O)/C(=C\c2cccs2)SC1=S)NC1=NCCS1	RORgamma inh inconclusive, Gal4-VP16 FLuc inconclusive
CC(C)CC(=O)NC(=S)Nc1ccccc1C(F)(F)F	RORgamma inh 5.62µM, Gal4-VP16 FLuc inconclusive
